SUMO HTRF inh = inhibitors of in vitro SUMOylation cascade, primary screen, biochemical, HTRF, uHTS; HTRF SUMOylation assay, SAE1/SAE2 + UBC9; inhibition, % at 35 µM; 290,000 compounds, 0.36% hits; AID 2006, 2009; in the data active = inhibition above about 50%, passing the limit was not always enough; inconclusive = no clear call, values can overlap the other calls
SIRT5 inh = SIRT5 desuccinylase inhibitors, primary screen, biochemical, fluorescence imaging, single point, set 5 | NAD-dependent protein deacylase sirtuin-5, mitochondrial (Homo sapiens), Q9NXA8 | Purified SirT5, succinyl-peptide AMC, trypsin-coupled fluorescence | inhibition, % at 15 µM | 330,000 compounds, 1.1% hits; in the data active = inhibition above about 15%; inconclusive = no clear call, values can overlap the other calls
Target sequence (Q9NXA8 whole entry, looked up): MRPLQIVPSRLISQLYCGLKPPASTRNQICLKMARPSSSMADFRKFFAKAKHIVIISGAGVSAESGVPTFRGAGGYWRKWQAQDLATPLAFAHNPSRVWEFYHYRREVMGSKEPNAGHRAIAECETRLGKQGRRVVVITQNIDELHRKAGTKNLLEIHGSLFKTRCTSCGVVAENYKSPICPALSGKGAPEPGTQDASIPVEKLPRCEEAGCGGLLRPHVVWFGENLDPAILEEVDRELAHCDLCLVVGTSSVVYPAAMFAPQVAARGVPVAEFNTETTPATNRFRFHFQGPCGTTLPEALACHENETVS
CASP6 VEID inh = human caspase-6 inhibitors, primary screen, biochemical, VEID-R110 fluorescence, single point, set 2; purified caspase-6, Z-VEID-R110 cleavage fluorescence; 350,000 compounds, 0.53% hits; AID 686996, 2013; P55212; inhibition, % at 12.5 µM;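 active = mean inhibition across replicates at least about 35%, with every replicate also reaching that limit, limit read from the data; inconclusive = only one of the two criteria met; inactive = neither criterion met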;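 note: 0% = median of neutral control wells and 100% = no fluorescence left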
Target sequence (P55212 24-179 limits assumed): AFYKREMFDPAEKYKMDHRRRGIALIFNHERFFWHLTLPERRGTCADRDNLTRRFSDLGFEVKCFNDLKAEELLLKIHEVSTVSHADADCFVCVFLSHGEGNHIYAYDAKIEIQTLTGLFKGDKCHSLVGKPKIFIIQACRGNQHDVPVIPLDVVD
Target sequence (P55212 194-293 limits assumed): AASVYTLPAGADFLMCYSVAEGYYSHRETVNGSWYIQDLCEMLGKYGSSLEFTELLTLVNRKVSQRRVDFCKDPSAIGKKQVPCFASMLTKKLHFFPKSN
NSD2 inh = NSD2 histone methyltransferase inhibitors, primary screen, biochemical, AlphaScreen, single concentration, set 2; NSD2 peptide methylation, 120 min; Histone-lysine N-methyltransferase NSD2 (Homo sapiens), O96028; AID 743445, 2014; inhibition, % at 12.5 µM; 310,000 compounds, 0.54% hits; in the data active = inhibition above about 50%
Alpha artifact = AlphaScreen signal interference with preloaded methylated product, dose response, artefact control for NSD2 inhibitor project, biochemical, cherry-picked samples. AlphaScreen artifact counterscreen, preloaded methylated H4 peptide. AC35, µM (top dose mostly 10 µM), for the others: at the highest dose activity change, negative = signal loss. 1,500 compounds, 9.4% hits. shares compounds with NSD2 inh; call rule not given here
An asterisk follows results filed as active; ? = inconclusive; . = not tested or not shown. Sampled rows, rich in hits. Any-hit rate of the full collection: about 1.6%.

SMILES | SUMO HTRF inh | SIRT5 inh | CASP6 VEID inh | NSD2 inh | Alpha artifact
Cc1[nH]n(-c2ccccc2)c(=O)c1C(C[N+](=O)[O-])c1ccccc1Cl (stereo unspecified) | 22 | . | . | 8 | .
COC(=O)c1ccccc1NC1=C/C(=N\S(=O)(=O)c2ccc(C(=O)O)cc2)c2ccccc2C1=O | 92* | . | . | 151* | 8.1µM*
O=C(Cc1csc(Nc2nc(=S)[nH]c3ccccc23)n1)NCc1ccccc1Cl | 8 | . | . | -3 | .
O=C1C(=O)N(CCS(=O)(=O)c2ccccc2)c2ccc(F)cc21 | 6 | -3 | 5 | 100* | 2%
CC1(C)CC(=O)C2=C(C1)Nc1ccccc1NC2 | 23 | -3 | 7 | 14 | .
Nc1cc(=O)[nH]c(SCC(=O)Nc2ccc(Cl)c(Cl)c2)n1 | 30 | . | . | 116* | 0%
Cc1ccc(S(=O)(=O)Nc2c(O)ccc3ccccc23)cc1 | . | . | . | 6 | .
CCNC(=O)C[C@@H]1CC[C@H]2[C@@H](COC[C@H](O)CN2C(=O)c2cccnc2)O1 | . | 17* | -1 | . | .
Cc1ccc(S(=O)(=O)Nc2cccc3cccnc23)cc1 | -86 | . | . | -2 | .
Nc1cccc2cc(S(=O)(=O)O)ccc12 | . | 57* | 64* | 129* | .
COc1ccc(C(=O)CC(=O)c2ccc(OC)cc2)cc1 | 7 | -1 | 1 | -5 | .
CCOC(=O)c1ccc(S(=O)(=O)N2CCN(c3ccccn3)CC2)cc1 | -6 | -8 | -1 | 51* | -1%
Cc1ccc(S(=O)(=O)Nc2c(C)nn(C)c2C)cc1C | . | -3 | 0 | -3 | .
C[C@H]1CN([C@@H](C)CO)S(=O)(=O)c2ccc(-c3ccncc3)cc2O[C@@H]1CN(C)Cc1cccnc1 | . | -2 | -1 | . | .
COc1ccc(CC(=O)NC2CCCCCC2)c(OC)c1 | 0 | -5 | -2 | 77* | 0%
O=C(Cc1ccccc1Cl)NC1(O)C(=O)c2ccccc2C1=O | . | -1 | 15 | 94* | 4%
O=C(N[C@@H]1CC[C@H](CCn2cc(C3CCCCC3)nn2)O[C@@H]1CO)c1cccnc1 | . | 5 | 6 | . | .
Cc1c(N=C2C=CC(=O)c3ccccc32)c(=O)n(-c2ccccc2)n1C | 56 | 2 | 28 | 89* | -8%
C[C@H](CO)N1C[C@H](C)[C@H](CN(C)C(=O)C2CCOCC2)Oc2ncc(C#CCc3ccccc3)cc2C1=O | . | 3 | 0 | . | .
Cc1ccc(-c2cnc3c(c2)C(=O)N([C@@H](C)CO)C[C@H](C)[C@@H](CN(C)CC2CCOCC2)O3)cc1 | . | 0 | -4 | . | .
N#CCC(=O)c1sccc1-n1cccc1 | 4 | 4 | 19 | 92* | -5%
O=C(Cn1nc(-c2ccccc2)ccc1=O)NCC1CCCO1 (stereo unspecified) | 18 | . | . | -1 | .
COc1cc(CCNC2=CC(=O)c3ncccc3C2=O)ccc1O | . | 9 | 91* | 128* | -3%
Cc1cc(=O)n(Cc2ccccc2)c(O)c1C#N | 2 | 2 | 12 | 53* | -7%
COc1ccc(COc2ncnc3ccc(Br)cc23)cc1F | 11 | -4 | -2 | 122* | -3%
SMILES | SUMO HTRF inh | SIRT5 inh | CASP6 VEID inh | NSD2 inh | Alpha artifact
N#Cc1c(SCC(=O)Nc2nncs2)sc2c(O)cc(=O)[nH]c12 | 45 | 43* | 84* | 111* | -10%
COc1ccccc1OCC(=O)Nc1ccncc1 | 6 | -2 | -2 | 0 | .
CCCNC(=O)NC[C@H]1[C@H](c2ccc(C3=CCCCC3)cc2)[C@@H](CO)N1C(C)=O | . | 0 | -3 | . | .
CCc1ccc(N(CC(=O)NCc2ccc3c(c2)OCO3)C(=O)c2csnn2)cc1 | 11 | -2 | . | 60* | -2%
C[C@H]1CN([C@@H](C)CO)C(=O)c2cc(NS(C)(=O)=O)ccc2O[C@H]1CN(C)Cc1ccc2c(c1)OCO2 | . | -3 | -4 | . | .
O=C(CSc1nnc(-c2cccs2)o1)c1cccs1 | 2 | -9 | 3 | 0 | .
CCS(=O)(=O)Nc1ccc2c(c1)C(=O)N(C)C[C@H](OC)[C@@H](C)CN(C)[C@H](C)CO2 | . | -4 | 0 | . | .
NS(=O)(=O)c1ccc(N/N=C/c2ccc(O)c(O)c2O)c([N+](=O)[O-])c1 | ? | 16* | 68* | 73* | -10%
CCCC(=O)Nc1ccc2c(c1)C(=O)N(C)[C@H]1CC[C@H](CC(=O)Nc3ccc(C)cc3)O[C@@H]1CO2 | . | -2 | -1 | . | .
CC12CCC(C)(c3nc4ccccc4nc31)C2(C)C | 4 | -3 | -3 | 53* | -3%
Cc1cccc(S(=O)(=O)N2CCCCN3[C@H](C2)[C@H](c2ccc(-c4ccccc4)cc2)[C@@H]3CO)c1 | . | 1 | -1 | . | .
COc1ccc2c(c1)Cc1sc(NC(C)=O)nc1-2 | 65 | . | . | 95* | -5%
Cc1ccc(S(=O)(=O)/N=C2\C=C(Nc3cccc(C(=O)O)c3)C(=O)c3ccccc32)cc1 | ? | -3 | 99* | 172* | -16%
O=C1C(Cl)=C(NCCN2CCOCC2)C(=O)c2ccccc21 | -3 | -3 | 70* | 101* | 1%
C[C@@H]1CCCCO[C@@H](CN(C)Cc2ccc(C(=O)O)cc2)[C@H](C)CN([C@@H](C)CO)C(=O)c2cc(NC(=O)c3ccncc3)ccc2O1 | . | -1 | -1 | . | .
CN1CCN(C(=O)C[C@@H]2CC[C@H]3[C@@H](COC[C@H](O)CN3C(=O)C3CC3)O2)CC1 | . | -3 | 0 | . | .
O=C1Nc2ccccc2/C1=N/N=C/c1cccc(O)c1 | -1 | 3 | 2 | 0 | .
CN(C)C(=O)c1cc(C(=O)c2ccc(F)cc2F)c[nH]1 | -1 | -3 | -2 | -4 | .
CCSc1nc(-c2ccccc2)c(C#N)c(=O)[nH]1 | 2 | . | . | 0 | .
CO[C@@H]1CN(C)C(=O)c2ccc(NC(=O)C3CCC3)cc2OC[C@@H](C)N(C(=O)CN(C)C)C[C@H]1C | . | -2 | 0 | . | .
CCOCCCNC(=O)C1CCN(S(=O)(=O)c2ccc3nc4c(c(C(=O)O)c3c2)CCCCC4)CC1 | 0 | 0 | 1 | 6 | .
Cc1cc(SCC(=O)Nc2cccnc2Cl)nc2ccccc12 | -4 | -4 | -1 | 65* | -4%
Cc1nn(-c2ccccn2)c2c1C(=O)C(Br)CC2 (stereo unspecified) | 72 | . | . | 100* | -1%
CN(C)C(=O)CSc1nc(SCC(=O)N(C)C)n(-c2ccccc2)n1 | -11 | . | . | 4 | .
CN1CCN(c2ccc(NC(=O)COc3ccc4ccccc4c3)cc2)CC1 | 12 | -2 | -7 | 125* | -1%
C[C@H]1CCCCO[C@@H](CN(C)C(=O)c2ccccc2)[C@@H](C)CN([C@@H](C)CO)C(=O)c2cc(NC(=O)C3CCCCC3)ccc2O1 | . | -1 | -2 | . | .
C[C@H]1CN([C@@H](C)CO)C(=O)c2cccc(NC(=O)C3CCOCC3)c2O[C@@H]1CN(C)C(=O)Nc1ccc(F)cc1 | . | -4 | 2 | . | .

Source: PubChem (several laboratories)
